aSyn yeast rescue: inhibitors of alpha-synuclein toxicity in yeast | S. cerevisiae alpha-synuclein toxicity rescue, BacTiter-Glo growth, 24 h | actives 0.02% (n = 94,000) | AID 1347070 | Potency, µM (titrated, usually from 46.1 µM), most hits filed as activators; active = well fitted activation curve with a large enough effect
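Growth restoration measured by BacTiter-Glo luminescence after 24 hr at 30 deg C; alpha-synuclein yeast, raffinose-pregrown to mid-log, were added at OD600=0.02 in galactose medium onto pinned compounds.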
Numbers stand for hits; 0 = inactive. Only a selection was taken, and hits are over-represented in it overall.

SMILES	aSyn yeast rescue
COc1cc(OC)c(NC(=O)CN(C)S(=O)(=O)c2ccc3c(c2)CCCC(=O)N3)cc1Cl	0
Cc1ccccc1NS(=O)(=O)c1ccc2[nH]cc(C(=O)NCCc3ccccc3)c(=O)c2c1	0
O=C(Nc1ccc2nc(SCCOc3ccccc3Cl)sc2c1)c1cccs1	0
CCOC(=O)c1noc2ncn(CC(=O)Nc3ccc(OC)c(Cl)c3)c(=O)c12	0
CC(C)(C)C(=O)Nc1ccc2nc(SCC(=O)N3CCc4ccccc43)sc2c1	0
O=C(c1ccccc1)N1CCc2cc(CNS(=O)(=O)c3ccc(Cl)s3)ccc21	0
CC(C)CCN1C(=O)c2ccccc2CC1(C)C(=O)NC1CCCCC1 (configuration not stated)	0
CCN(CC)S(=O)(=O)c1ccc2c(c1)N(CC(=O)Nc1c(C)cccc1C)C(=O)C1CCCN21 (configuration not stated)	0
COC(=O)c1scc(-c2ccccc2)c1S(=O)(=O)Nc1cccc(C)c1C	0
O=S(=O)(/C(=C/c1ccc(C(F)(F)F)cc1)c1nc2ccccc2[nH]1)c1ccccc1	0
COc1ccc(N2CCN(c3ccc(-c4nc(-c5cccc(C)c5)no4)cc3[N+](=O)[O-])CC2)cc1	0
Cc1cccc2sc(N(Cc3cccnc3)C(=O)Cc3ccccc3)nc12	10µM
CSc1ccc(CCNC(=O)CN2C(=O)COc3ccc(S(=O)(=O)N4CCCCCC4)cc32)cc1	0
COc1ccc(CCNC(=O)c2cc3c(-c4ccc(OC)c(OC)c4)nn(C)c3s2)cc1OC	0
Cc1cn2c(=O)cc(COc3cccc(NC(=O)c4ccc(C(C)(C)C)cc4)c3)nc2s1	0
Cc1cccc(NC(=O)CSc2nc(=O)n(Cc3ccncc3)c3c2CCC3)c1C	0
O=C(NCCc1ccc(Cl)cc1)c1c2c(nc3ccccc13)C(=O)N(C1CCCCC1)C2	0
Cc1cc(C)c2nc(N(Cc3cccnc3)C(=O)c3cccs3)sc2c1	0
Cc1ccc(C)n1-c1nnc(N2CCCC(C(=O)NCc3cccc(F)c3)C2)s1 (configuration not stated)	0
CCOC(=O)c1c(C)oc2ncnc(Nc3ccc(OC)c(OC)c3)c12	0
CC1CCN(c2ccc(-c3cccc(NS(=O)(=O)c4ccc(F)cc4F)c3)nn2)CC1	0
CCOC(=O)Cn1c(=O)n(CC2CCCO2)c2nc(-c3c(F)cccc3Cl)nc(C(N)=O)c21 (configuration not stated)	0
Cc1cccc2sc(N(Cc3cccnc3)C(=O)CCc3ccccc3)nc12	0
COc1ccc(-n2nnnc2SCC(=O)NCCc2ccccc2)cc1	0
Cn1c(=O)n(C)c2cc(CNCc3ccc(F)cc3)ccc21	0
SMILES	aSyn yeast rescue
Cc1ccc(CNC(=O)CSCc2nc(-c3ccc(Cl)cc3)oc2C)cc1	0
C=Cc1ccc(CN2C(=O)N(c3cccc(Cl)c3)S(=O)(=O)c3ccccc32)cc1	0
Cc1cc2c(cc1NS(=O)(=O)c1ccc(F)cc1)n(C)c(=O)c(=O)n2C	0
COc1ccc(C2C(=O)N(C3CCCCCC3)CC(=O)N2CCC2=CCCCC2)cc1 (configuration not stated)	0
Cc1oc(-c2cccc(Cl)c2)nc1CSCC(=O)NCc1ccccc1Cl	20µM
COC(=O)c1ccccc1NC(=O)CSc1nc2nc(C)cc(C)n2n1	0
Cc1cc(C)cc(NC(=O)CN(C)S(=O)(=O)c2ccc3c(c2)CCC(=O)N3)c1	0
Cc1noc(C)c1S(=O)(=O)N(CC(=O)NCCc1ccc(Cl)cc1)c1ccc(C(C)C)cc1	0
CCOC(=O)C1CCCN(C(=O)c2cccc(NC(=O)c3nsc4ccccc34)c2)C1 (configuration not stated)	0
COc1cc(/C=C/c2nc(C#N)c(NC(C)c3ccccc3)o2)cc(OC)c1OC (configuration not stated)	0
CCOc1cccc(-c2nc3ccccc3c(=O)o2)c1	0
O=C(Nc1ccc(C(=O)N2CCCCC2)cc1)c1nsc2ccccc12	0
COc1cccc(CNS(=O)(=O)c2c(C)nc3scc(C)n3c2=O)c1	0
CC(C)Oc1ccc(CNC(=O)c2cccc(NC(=O)N3CCSc4ncccc43)c2)cc1	0
Cc1noc(C)c1S(=O)(=O)N(C)C[C@@H]1OCc2cnnn2CCCC(=O)N([C@@H](C)CO)C[C@H]1C	0
COc1ccc(-c2nc3sc(CCNC(=O)c4cccc(C(F)(F)F)c4)c(C)n3n2)cc1	0
COc1ccc2sc(N(Cc3cccnc3)C(=O)c3ccc4c(c3)OCCO4)nc2c1	0
O=C(NCc1ccco1)c1ccc2c(c1)N(Cc1ccc(F)cc1)C(=O)c1ccccc1S2=O (configuration not stated)	0
COc1ccccc1N1CCN(c2nc3ccc(C)cc3nc2-n2nc(C)cc2C)CC1	0
Cc1ccc(NC(=O)Cn2cc3c(n2)CCCC3)cc1Cl	0
CCc1ccc(NS(=O)(=O)c2c(-c3ccccc3)csc2C(=O)OC)cc1	25.1µM
COc1cc(NC(=O)CSc2nc(-c3ccco3)cc(C(F)(F)F)n2)cc(OC)c1OC	0
CCOc1ccccc1Nc1ccc2cc(S(=O)(=O)N3CCCCC3)ccc2n1	0
Cn1c(/C(C#N)=C/c2ccc(C(F)(F)F)cc2)nc2ccccc21	2.5µM
